Calls of active or inactive are those of the source. Rule for the calls: active = hit-call score of the fitted dose curve at least 0.9, where 1 is the maximum; inactive = score below 0.9.
Experiments:
[1] = ATG_GLI_CIS: Attagene CIS-FACTORIAL HepG2 Assay for human Zinc Finger Protein GLI1 (AID 2282945); conditions: HepG2, Attagene cis-factorial reporter mRNA, GLI element; actives raise or lower the signal
Summary of the method: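 Transiently transfected HepG2 cells report endogenous transcription factor activity via cis-element-driven reporter units. After 24 h compound exposure, reporter mRNA was measured by RT-PCR with capillary electrophoresis; bidirectional fitting against DMSO baseline.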

[2] = ATG_GRE_CIS: Attagene CIS-FACTORIAL HepG2 Assay for human Glucocorticoid Response Elements (GRE) (AID 2282947); conditions: HepG2 GRE cis-reporter, Attagene multiplex mRNA; actives raise or lower the signal
Summary of the method: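 Endogenous transcription factor activity is read through cis-element reporter constructs transiently transfected into HepG2 cells. After 24 h treatment, labelled RT-PCR products are resolved by capillary electrophoresis; DMSO sets baseline for bidirectional curve fitting.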

[3] = ATG_ISRE_CIS: Attagene CIS-FACTORIAL HepG2 Assay for human Interferon Regulatory Factor 1 (IRF1) binding to an Interferon-Stimulated Response Element (ISRE) (AID 2282948); conditions: HepG2 ISRE cis-reporter (Attagene), mRNA transcription readout; actives raise or lower the signal
Summary of the method: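 Cell-based cis-reporter assay; HepG2; 24 h exposure; reporter mRNA by RT-PCR plus capillary electrophoresis fluorescence; activity in either direction scored relative to DMSO.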

[4] = ATG_M_32_CIS: Attagene CIS-FACTORIAL HepG2 Assay for M32 Transcription Factor (Internal Marker) (AID 2282949); conditions: HepG2 Attagene cis-factorial M32 reporter, mRNA; actives raise or lower the signal;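 note: background control marker of the multiplexed CIS panel rather than a real target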
Summary of the method: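 Internal background marker read-out: RT-PCR/capillary electrophoresis fluorescence of reporter transcripts from transiently transfected HepG2 cells after 24 h chemical exposure. Activity fitted bidirectionally relative to DMSO negative control.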

[5] = ATG_M_06_CIS: Attagene CIS-FACTORIAL HepG2 Assay for M06 Transcription Factor (Internal Marker) (AID 2282950); conditions: HepG2 Attagene CIS-FACTORIAL M06 internal marker reporter; actives raise or lower the signal
Summary of the method: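 Steps: transfect HepG2 with multiplexed cis-element reporter constructs; dose chemical 24 h; extract RNA with DNase treatment; reverse-transcribe, PCR-amplify, 6-FAM label, HpaI digest; separate fragments by capillary electrophoresis. Activity fitted both directions versus DMSO.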

[6] = target: Hypoxia-inducible factor 1-alpha (Homo sapiens) (UniProt Q16665); experiment: ATG_HIF1a_CIS: Attagene CIS-FACTORIAL HepG2 Assay for human Hypoxia Inducible Factor 1 (HIF1A) (AID 2282951); conditions: HepG2 Attagene cis-factorial HIF1a reporter transcription; actives raise or lower the signal
Chain of Hypoxia-inducible factor 1-alpha (Homo sapiens) (Q16665 whole entry, looked up): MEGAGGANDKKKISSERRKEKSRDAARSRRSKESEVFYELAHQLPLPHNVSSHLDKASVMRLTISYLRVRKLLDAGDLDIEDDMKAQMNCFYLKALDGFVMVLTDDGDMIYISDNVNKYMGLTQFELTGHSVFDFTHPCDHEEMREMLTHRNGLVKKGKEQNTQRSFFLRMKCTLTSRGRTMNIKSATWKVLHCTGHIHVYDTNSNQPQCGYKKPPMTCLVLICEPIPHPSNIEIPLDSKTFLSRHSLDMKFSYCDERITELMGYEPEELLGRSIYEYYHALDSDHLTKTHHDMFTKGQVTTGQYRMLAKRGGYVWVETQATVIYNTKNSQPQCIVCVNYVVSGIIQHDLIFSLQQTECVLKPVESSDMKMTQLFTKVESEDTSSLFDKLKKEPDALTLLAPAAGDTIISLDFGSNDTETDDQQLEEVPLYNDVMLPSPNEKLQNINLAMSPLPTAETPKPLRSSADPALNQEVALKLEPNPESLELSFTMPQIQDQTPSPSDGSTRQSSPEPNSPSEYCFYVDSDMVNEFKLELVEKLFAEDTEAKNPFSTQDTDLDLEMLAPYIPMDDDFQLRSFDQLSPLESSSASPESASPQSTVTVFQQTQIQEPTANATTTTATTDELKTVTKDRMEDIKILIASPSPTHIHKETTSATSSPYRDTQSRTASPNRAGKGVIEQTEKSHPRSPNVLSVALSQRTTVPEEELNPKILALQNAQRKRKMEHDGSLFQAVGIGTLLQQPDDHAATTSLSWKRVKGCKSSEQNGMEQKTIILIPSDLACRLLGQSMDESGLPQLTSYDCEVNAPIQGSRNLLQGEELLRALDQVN
Summary of the method: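 In this multiplexed cell assay, HepG2 cells bearing transfected cis reporters are dosed for 24 h and reporter mRNA is read by RT-PCR plus capillary electrophoresis; signal increases and decreases are both scored against DMSO.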

[7] = target: Hepatocyte nuclear factor 6 (Homo sapiens) (UniProt Q9UBC0); experiment: ATG_HNF6_CIS: Attagene CIS-FACTORIAL HepG2 Assay for human Hepatocyte Nuclear Factor 6 (HNF6) (AID 2282952); conditions: HepG2 Attagene cis-factorial HNF6 reporter transcription; actives raise or lower the signal
Chain of Hepatocyte nuclear factor 6 (Homo sapiens) (Q9UBC0 whole entry, looked up, the tested form may be a part): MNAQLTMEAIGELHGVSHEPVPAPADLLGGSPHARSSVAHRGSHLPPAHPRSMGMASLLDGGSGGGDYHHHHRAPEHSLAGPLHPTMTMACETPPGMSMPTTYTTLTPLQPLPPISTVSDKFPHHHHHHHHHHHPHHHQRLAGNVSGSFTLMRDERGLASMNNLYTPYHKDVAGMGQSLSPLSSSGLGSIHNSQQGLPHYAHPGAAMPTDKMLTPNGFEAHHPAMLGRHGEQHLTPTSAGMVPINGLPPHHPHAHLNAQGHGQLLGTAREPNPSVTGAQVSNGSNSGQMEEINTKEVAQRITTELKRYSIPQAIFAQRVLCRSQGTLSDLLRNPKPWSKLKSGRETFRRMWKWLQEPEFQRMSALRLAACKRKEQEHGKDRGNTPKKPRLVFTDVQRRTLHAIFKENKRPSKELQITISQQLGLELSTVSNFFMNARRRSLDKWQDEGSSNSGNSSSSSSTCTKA
Summary of the method: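 Reporter mRNA induction or loss in HepG2 after 24 h exposure; transient cis-MRTU transfection; fragments quantified by capillary electrophoresis; bidirectional analysis, DMSO as negative control.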

[8] = target: Heat shock factor protein 1 (Homo sapiens) (UniProt Q00613); experiment: ATG_HSE_CIS: Attagene CIS-FACTORIAL HepG2 Assay for human Heat Shock Transcription Factor 1 (HSE) (AID 2282953); conditions: HepG2 HSE cis-reporter, Attagene RNA transcription; actives raise or lower the signal
Chain of Heat shock factor protein 1 (Homo sapiens) (Q00613 whole entry, looked up, the tested form may be a part): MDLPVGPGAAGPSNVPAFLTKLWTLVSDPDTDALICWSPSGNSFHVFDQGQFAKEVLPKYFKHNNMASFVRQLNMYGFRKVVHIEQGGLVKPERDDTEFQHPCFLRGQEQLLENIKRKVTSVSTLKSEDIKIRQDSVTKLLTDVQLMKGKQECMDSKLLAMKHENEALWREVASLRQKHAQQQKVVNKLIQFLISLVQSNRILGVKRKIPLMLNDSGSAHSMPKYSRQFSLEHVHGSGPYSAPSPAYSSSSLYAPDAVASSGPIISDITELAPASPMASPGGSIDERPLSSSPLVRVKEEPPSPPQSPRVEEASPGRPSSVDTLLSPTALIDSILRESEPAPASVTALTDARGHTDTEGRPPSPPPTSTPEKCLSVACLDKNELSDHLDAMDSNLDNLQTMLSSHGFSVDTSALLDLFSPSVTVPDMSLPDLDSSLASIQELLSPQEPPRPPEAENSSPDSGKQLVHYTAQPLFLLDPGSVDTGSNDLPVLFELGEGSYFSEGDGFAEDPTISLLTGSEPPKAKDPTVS
Summary of the method: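 Cells were transfected with cis-element-driven reporter constructs, dosed for 24 h, then total RNA was reverse-transcribed and reporter cDNA amplified, FAM-labelled and digested with HpaI. Fragments were resolved by capillary electrophoresis; gain or loss was fitted against DMSO.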

[9] = ATG_MRE_CIS: Attagene CIS-FACTORIAL HepG2 Assay for human Metal Responsive Element (MRE) (AID 2282954); conditions: HepG2 MRE cis-reporter transcription, Attagene multiplex; actives raise or lower the signal
Summary of the method: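 Fluorescent reporter fragments separated by capillary electrophoresis give mRNA induction for the MRE unit after 24 h treatment of transfected HepG2 cells. Endogenous transcription-factor activity is read; DMSO serves as negative control and baseline.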

[10] = ATG_PBREM_CIS: Attagene CIS-FACTORIAL HepG2 Assay for human Phenobarbital-responsive Enhancer Module (PBREM) (AID 2282955); conditions: HepG2 PBREM cis-reporter, Attagene multiplexed transcription; actives raise or lower the signal
Summary of the method: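 After a 24 h incubation with test chemical, transfected HepG2 cells yield total RNA; reporter-specific RT-PCR products are fluorescently labelled, HpaI-digested and resolved by capillary electrophoresis against ROX size standards.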

[11] = target: Paired box protein Pax-6 (Homo sapiens) (UniProt P26367); experiment: ATG_Pax6_CIS: Attagene CIS-FACTORIAL HepG2 Assay for human Paired Box 6 (PAX6) (AID 2282956); conditions: HepG2 CIS-FACTORIAL PAX6 reporter transcription, RNA readout; actives raise or lower the signal
Chain of Paired box protein Pax-6 (Homo sapiens) (P26367 whole entry, looked up): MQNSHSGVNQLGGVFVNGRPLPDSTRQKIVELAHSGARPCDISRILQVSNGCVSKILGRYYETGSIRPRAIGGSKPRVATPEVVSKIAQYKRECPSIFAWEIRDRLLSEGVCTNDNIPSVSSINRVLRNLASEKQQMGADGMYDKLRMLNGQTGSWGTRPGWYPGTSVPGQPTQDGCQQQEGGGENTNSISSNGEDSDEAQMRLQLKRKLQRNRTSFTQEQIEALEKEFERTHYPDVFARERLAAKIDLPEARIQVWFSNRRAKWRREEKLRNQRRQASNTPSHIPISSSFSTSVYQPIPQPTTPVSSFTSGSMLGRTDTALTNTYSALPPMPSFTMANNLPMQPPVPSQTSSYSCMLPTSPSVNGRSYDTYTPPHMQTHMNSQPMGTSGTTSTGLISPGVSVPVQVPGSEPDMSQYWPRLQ
Summary of the method: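 Multiplexed cis-reporter HepG2 system; 24 h treatment; reporter mRNA read by RT-PCR/CE fluorescence; bidirectional fit vs DMSO.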

[12] = ATG_PXRE_CIS: Attagene CIS-FACTORIAL HepG2 Assay for human Pregnane X Receptor Element (PXRE) (AID 2282957); conditions: HepG2 Attagene CIS-FACTORIAL PXRE reporter, mRNA; actives raise or lower the signal
Summary of the method: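 Transiently transfected HepG2 cells were dosed and incubated for 24 h. RNA was then isolated, DNase-treated, reverse-transcribed and reporter sequences amplified. Labeled, HpaI-digested fragments were quantified by capillary electrophoresis against DMSO.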

[13] = ATG_RORE_CIS: Attagene CIS-FACTORIAL HepG2 Assay for human RAR-related Orphan Receptor Element (RORE) (AID 2282959); conditions: HepG2 Attagene cis-factorial RORE reporter, mRNA; actives raise or lower the signal
Summary of the method: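 Fluorescence intensity of reporter-specific cDNA fragments, separated by capillary electrophoresis, gives the signal. Source: HepG2 liver cells transiently transfected with cis-element reporters and exposed 24 h; DMSO-normalized bidirectional fit.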

[14] = ATG_Sox_CIS: Attagene CIS-FACTORIAL HepG2 Assay for human SRY-box transcription factor (SOX) (AID 2282960); conditions: HepG2 Attagene cis-factorial SOX reporter, mRNA; actives raise or lower the signal
Summary of the method: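 After 24 h of chemical treatment, transfected HepG2 reporter cells are lysed for total RNA. Transcript levels come from RT-PCR with labelled primer extension and capillary electrophoresis, analysed bidirectionally versus DMSO.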

[15] = target: Transcription factor Sp1 (Homo sapiens) (UniProt P08047); experiment: ATG_Sp1_CIS: Attagene CIS-FACTORIAL HepG2 Assay for human Specificity Protein 1 (Sp1) (AID 2282961); conditions: HepG2 Sp1 cis-reporter transcription, actives raise or lower the signal
Chain of Transcription factor Sp1 (Homo sapiens) (P08047 whole entry, looked up): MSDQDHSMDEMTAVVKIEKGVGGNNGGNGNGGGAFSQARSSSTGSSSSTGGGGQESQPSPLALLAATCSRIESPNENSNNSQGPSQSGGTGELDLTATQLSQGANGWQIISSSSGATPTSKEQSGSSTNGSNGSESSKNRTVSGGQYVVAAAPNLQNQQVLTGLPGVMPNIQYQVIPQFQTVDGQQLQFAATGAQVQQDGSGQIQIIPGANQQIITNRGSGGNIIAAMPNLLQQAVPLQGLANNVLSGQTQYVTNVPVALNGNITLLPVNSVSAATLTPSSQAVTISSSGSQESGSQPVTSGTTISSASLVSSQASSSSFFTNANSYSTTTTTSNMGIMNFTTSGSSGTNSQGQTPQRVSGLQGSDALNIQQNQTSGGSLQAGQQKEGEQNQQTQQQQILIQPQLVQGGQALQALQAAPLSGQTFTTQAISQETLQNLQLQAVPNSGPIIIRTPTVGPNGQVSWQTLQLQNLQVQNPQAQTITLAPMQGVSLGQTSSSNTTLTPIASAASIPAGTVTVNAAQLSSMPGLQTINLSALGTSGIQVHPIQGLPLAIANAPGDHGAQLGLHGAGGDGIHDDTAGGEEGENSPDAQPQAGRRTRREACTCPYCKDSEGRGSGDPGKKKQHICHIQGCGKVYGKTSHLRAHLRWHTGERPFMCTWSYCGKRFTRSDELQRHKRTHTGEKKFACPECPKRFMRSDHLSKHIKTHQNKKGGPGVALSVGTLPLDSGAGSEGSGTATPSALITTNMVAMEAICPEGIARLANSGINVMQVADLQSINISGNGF
Summary of the method: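 Sp1-driven reporter mRNA, read as capillary electrophoresis fluorescence after RT-PCR, in transiently transfected HepG2 cells dosed for 24 h; signal change in either direction relative to DMSO.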

[16] = ATG_SREBP_CIS: Attagene CIS-FACTORIAL HepG2 Assay for human Sterol Regulatory Element Binding (SREBP) (AID 2282962); conditions: HepG2 Attagene cis-factorial SREBP reporter, mRNA; actives raise or lower the signal
Summary of the method: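 mRNA induction of transfected cis-promoter reporters in HepG2 cells, 24 h post-dose. Detection: RT-PCR with 6-FAM-labelled products, HpaI digest, capillary electrophoresis. DMSO served as negative control and baseline.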

[17] = target: Signal transducer and activator of transcription 3 (Homo sapiens) (UniProt P40763); experiment: ATG_STAT3_CIS: Attagene CIS-FACTORIAL HepG2 Assay for human Signal Transducer and Activator of Transcription 3 (STAT3) (AID 2282963); conditions: HepG2, Attagene cis-factorial STAT3 reporter transcription; actives raise or lower the signal
Chain of Signal transducer and activator of transcription 3 (Homo sapiens) (P40763 whole entry, looked up): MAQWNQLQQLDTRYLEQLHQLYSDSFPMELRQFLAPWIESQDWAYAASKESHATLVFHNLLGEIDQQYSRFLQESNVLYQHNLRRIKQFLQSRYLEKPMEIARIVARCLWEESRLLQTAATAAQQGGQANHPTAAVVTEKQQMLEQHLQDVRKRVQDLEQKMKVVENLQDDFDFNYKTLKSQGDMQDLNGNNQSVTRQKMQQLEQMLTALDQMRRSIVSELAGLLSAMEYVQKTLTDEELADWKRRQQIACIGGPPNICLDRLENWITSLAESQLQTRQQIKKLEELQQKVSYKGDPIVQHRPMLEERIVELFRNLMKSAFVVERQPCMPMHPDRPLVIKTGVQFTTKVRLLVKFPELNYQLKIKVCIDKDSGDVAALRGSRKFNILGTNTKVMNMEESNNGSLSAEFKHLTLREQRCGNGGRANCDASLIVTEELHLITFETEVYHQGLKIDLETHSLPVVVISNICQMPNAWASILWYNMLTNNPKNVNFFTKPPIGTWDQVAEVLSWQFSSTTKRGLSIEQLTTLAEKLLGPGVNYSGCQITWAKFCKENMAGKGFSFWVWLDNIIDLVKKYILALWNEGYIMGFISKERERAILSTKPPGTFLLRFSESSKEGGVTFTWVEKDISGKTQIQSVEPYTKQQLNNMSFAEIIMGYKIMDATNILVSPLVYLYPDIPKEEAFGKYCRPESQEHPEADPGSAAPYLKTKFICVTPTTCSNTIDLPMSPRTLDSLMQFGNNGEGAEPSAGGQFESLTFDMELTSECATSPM
Summary of the method: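 Values derive from bidirectional fits relative to DMSO of reporter mRNA levels, measured by RT-PCR with capillary electrophoresis, in HepG2 cells carrying transiently transfected cis-regulated reporter units and exposed 24 h.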

[18] = ATG_TA_CIS: Attagene CIS-FACTORIAL HepG2 Assay for human TA Basal Promoter (AID 2282964); conditions: HepG2 Attagene CIS-factorial TA basal promoter reporter; actives raise or lower the signal
Summary of the method: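 Steps: transfect HepG2 with MRTUs; dose 24 h; isolate RNA, DNase-treat, reverse-transcribe; PCR and FAM-label reporter cDNA; digest with HpaI 2h at 37 C; run capillary electrophoresis. Activity fitted both directions against DMSO.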

[19] = ATG_PPRE_CIS: Attagene CIS-FACTORIAL HepG2 Assay for human Peroxisome Proliferator-activated Response Element (PPRE) (AID 2282958); conditions: HepG2 PPRE cis-element reporter, Attagene transcription factor profiling; actives raise or lower the signal
Summary of the method: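 Multiplexed reporter transcription units under cis-regulatory promoters were transfected into HepG2 cells to capture endogenous factor activity. A 24 h incubation preceded RNA isolation and fluorescent RT-PCR fragment analysis.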

Measured: AC50

CCCCCCCCC(CO)CCCCCC (configuration not stated)
active: [2] 126 µM | [7] 172 µM | [9] 158 µM | [10] 166 µM | [17] 133 µM
not listed: [19]
inactive: all other assays above

Nc1ccc(C(=O)OCCCOC(=O)c2ccc(N)cc2)cc1
active: [12] 27.5 µM
not listed: [13] | [18] | [19]
inactive: all other assays above

O=C1CCCN1C1CCCCC1
active: [12] 57.1 µM
not listed: [11] | [14] | [19]
inactive: all other assays above

CCCCCCCO
active: [12] 39.1 µM
not listed: [19]
inactive: all other assays above

O=C(O)CCCC(=O)O
not listed: [11] | [17] | [18]
inactive: all other assays above

CCCCC1CCC(=O)O1 (configuration not stated)
active: [12] 22.4 µM
not listed: [13] | [18] | [19]
inactive: all other assays above

Cc1ccc(S(=O)(=O)N=C=O)cc1
not listed: [10] | [18] | [19]
inactive: all other assays above

CC(=O)OC/C=C(/C)CCC=C(C)C
not listed: [19]
inactive: all other assays above

Clc1cc(Cl)c(Cl)c(Cl)c1Cl
active: [6] 27.7 µM | [10] 66.2 µM | [12] 27.6 µM
not listed: [19]
inactive: all other assays above

Cc1ccc2c(c1)CCCN2
active: [12] 65.1 µM
not listed: [10]
inactive: all other assays above

Fc1ccc(Br)cc1
not listed: [19]
inactive: all other assays above

O=C(OCCc1ccccc1)c1ccccc1
not listed: [12]
inactive: all other assays above

CC1CC(=O)CC(C)(C)C1 (configuration not stated)
not listed: [10] | [13] | [14] | [17]
inactive: all other assays above

Cc1cccc(C(C)(C)C)c1O
active: [10] 16.8 µM | [12] 4.59 µM
not listed: [19]
inactive: all other assays above

CC(=O)OC1CCCCC1C(C)(C)C (configuration not stated)
not listed: [10]
inactive: all other assays above

CCCCCCC=O
active: [19] 81.6 µM
not listed: [10]
inactive: all other assays above

Nc1nc(N)nc(-c2ccccc2)n1
not listed: [10] | [17]
inactive: all other assays above

Reference: PubChem BioAssay (EPA / NIEHS)
